Laboratory results reported in publication PMC7819943, “Rice protein-binding microarrays: a tool to detect cis-acting elements near promoter regions in rice”.
Over roughly 39,000 sequences, “fluorescence intensity (a.u.)” has its median near 4,300; the highest 2% begin near 39,000. The sample holds the highest values, similar sequences and a random draw of the others, so the mix is not that of the screen.

Biological target: T1, OsSMF1 (Oryza sativa, UniProt Q6ZLB0 1-436)
T1 sequence: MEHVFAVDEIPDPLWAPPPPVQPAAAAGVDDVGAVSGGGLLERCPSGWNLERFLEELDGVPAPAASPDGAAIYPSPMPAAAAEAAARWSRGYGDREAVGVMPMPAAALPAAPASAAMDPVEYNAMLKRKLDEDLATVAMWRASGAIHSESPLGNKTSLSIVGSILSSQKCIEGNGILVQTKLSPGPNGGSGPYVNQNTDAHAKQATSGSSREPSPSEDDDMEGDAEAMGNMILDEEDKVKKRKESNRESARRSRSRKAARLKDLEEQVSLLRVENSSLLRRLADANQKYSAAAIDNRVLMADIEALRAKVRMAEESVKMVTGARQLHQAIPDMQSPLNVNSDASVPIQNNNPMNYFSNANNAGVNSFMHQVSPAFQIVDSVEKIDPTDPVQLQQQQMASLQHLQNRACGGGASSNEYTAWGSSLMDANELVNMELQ
Assay: protein-binding microarray (RPBM); PBS, 2% BSA, 51.3 ng/ul salmon testes DNA, 50 uM zinc acetate, 200 nM TF, 25 C, 1 h; high values mean tight binding
Settings: protein: recombinant; tags: N-terminal polyhistidine and DsRed monomer fusion (pET32a); chain copies: 2; label: CyDye5-dUTP incorporated in the synthesized complementary strand; 3' TTTTT single-stranded linker to array surface; dsDNA, one strand shown
Summary of the method: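 For the binding signal, per-feature fluorescence intensity was read in arbitrary units on an Axon 4000B scanner. Before scanning, a 2% BSA-blocked custom Agilent array made double-stranded with Cy5-dUTP was washed after 1 h at 25 °C with 200 nM protein and 50 µM zinc acetate. The proteins were Ni–NTA-purified transcription factors with N-terminal polyhistidine and DsRed fusions, expressed in E. coli BL21-CodonPlus.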

| Sequence | binding signal |
| --- | --- |
| AGCCTAGGAGGAGATGTGACCTCACAGTCAGGTGTCATCGCGGAGTCACCTAGTGCAG | 3660 fluorescence intensity (a.u.) |
| AGAGCAAGACAAGATGGTTAGTTCTCACACTTCAGATTGTCGGAGTCACCTAGTGCAG | 41400 fluorescence intensity (a.u.) |
| ATTATTTAAGTGATGATATGTAAATAACGAGTGAAGTTTTCGGAGTCACCTAGTGCAG | 3400 fluorescence intensity (a.u.) |
| CCTCGGGGAGGGCGTGGCAAGCGGCACGCGTGGCGGGGAGCGGAGTCACCTAGTGCAG | 5890 fluorescence intensity (a.u.) |
| TATTCTGATTGGAACTTATGAGTCTTGAATTCTTGATTCTCGGAGTCACCTAGTGCAG | 29700 fluorescence intensity (a.u.) |
| GATCACTGTACTGTACAGAGGCTAGCTCTAGCTAGGTAGCCGGAGTCACCTAGTGCAG | 26000 fluorescence intensity (a.u.) |
| TACGGAACCTGTAATTTGTTTTGTTATTAGTCTACATTTACGGAGTCACCTAGTGCAG | 45800 fluorescence intensity (a.u.) |
| TGATACGATGACGTTTGGGTGGTTGGATATATATCATGATCGGAGTCACCTAGTGCAG | 5350 fluorescence intensity (a.u.) |
| GACACGTATGATTTGTGTGGTAGTACATAGCACGCACGCACGGAGTCACCTAGTGCAG | 35800 fluorescence intensity (a.u.) |
| AGTTGACGTGGCATACTGACACGTGGGCCCCATGTGGGTTCGGAGTCACCTAGTGCAG | 24900 fluorescence intensity (a.u.) |
| AGCTTCAGGAGTTCTTGTCACGTCTCGAGGAAGAGAGGCTCGGAGTCACCTAGTGCAG | 3740 fluorescence intensity (a.u.) |
| CCGGGAAATTCTTGTGTTGTTGTGTTGGTCTTGAGCAATTCGGAGTCACCTAGTGCAG | 3630 fluorescence intensity (a.u.) |
| TGGATATGCATGCGTACGTACGTAGCTTACCTATAGCTAGCGGAGTCACCTAGTGCAG | 3500 fluorescence intensity (a.u.) |
| ATCTAGACACGCGCGCGCGCGCGCACATATATATATATATCGGAGTCACCTAGTGCAG | 42600 fluorescence intensity (a.u.) |
| GAATTACAAGGATGGTAAGGTTTGGTCTTTCAAAGTCTTACGGAGTCACCTAGTGCAG | 40100 fluorescence intensity (a.u.) |
| GGTCTTGGTAGCCACCGTGTACGGCCTCTGCGGCATGCAGCGGAGTCACCTAGTGCAG | 3770 fluorescence intensity (a.u.) |
| GGCTGACGGCTGGTGAGAAGCCACGTCAGCATTTAATTCCCGGAGTCACCTAGTGCAG | 13100 fluorescence intensity (a.u.) |
| CGATCGATCGATTGTGAGCACCGAACTCCCTTAATTAGGACGGAGTCACCTAGTGCAG | 3390 fluorescence intensity (a.u.) |
| TGTACATTGTTTGAACTAATCAGTAATCATCACAGTGGTTCGGAGTCACCTAGTGCAG | 3160 fluorescence intensity (a.u.) |
| AAATTCCACGTGCCACATATTTCGTTCATTTGAGTTTATTCGGAGTCACCTAGTGCAG | 8820 fluorescence intensity (a.u.) |
| ATGAAATGGACCTCAAGATCGAGTCATGACAAGACAACGGCGGAGTCACCTAGTGCAG | 4150 fluorescence intensity (a.u.) |
| TTTGATGCTGATTATAGGAAAATGTAAATGTTTCTATATACGGAGTCACCTAGTGCAG | 39500 fluorescence intensity (a.u.) |
| ACTTAATAAAATCAAACGTCACAGTTCCGTACTTTTCAGTCGGAGTCACCTAGTGCAG | 35900 fluorescence intensity (a.u.) |
| AACTGCAGCAATATCACTCCCTCCAAATCAGCACATGCATCGGAGTCACCTAGTGCAG | 3560 fluorescence intensity (a.u.) |
| CGAACATAAGTTAGTGACGCATGCCTCAAAATGAAAAGGACGGAGTCACCTAGTGCAG | 41400 fluorescence intensity (a.u.) |
| GGATAAGCACCGACGATTTGGTGGTAGATCTATATGGGTACGGAGTCACCTAGTGCAG | 48000 fluorescence intensity (a.u.) |
| CACGCGCCGGTGCCTTGCGCCGTCACCGTGCCAGCCCAGCCGGAGTCACCTAGTGCAG | 5670 fluorescence intensity (a.u.) |

| Sequence | binding signal |
| --- | --- |
| TACAAGTATAAAACTTTAGATACGTGGGATTAACACGTCACGGAGTCACCTAGTGCAG | 6470 fluorescence intensity (a.u.) |
| AAATTATGTCATTTTGATCAACAGTTGGTACAGTAGTACACGGAGTCACCTAGTGCAG | 48000 fluorescence intensity (a.u.) |
| CCAACCATGCTTCGCAGTTGTCACAGAACGTCAACAGTGCCGGAGTCACCTAGTGCAG | 3460 fluorescence intensity (a.u.) |
| AGTGCCTATGTGGCGTTGACGTGGCGCTTACGTGGCAATTCGGAGTCACCTAGTGCAG | 27500 fluorescence intensity (a.u.) |
| ACAGTACTTGGCTGTAGCGGGCATCTTGTCCTGGCATGTGCGGAGTCACCTAGTGCAG | 3600 fluorescence intensity (a.u.) |
| GTAAGTTGAATGATGTCATATATTTAATTTTACGGTAAGTCGGAGTCACCTAGTGCAG | 6940 fluorescence intensity (a.u.) |
| AGCAGACTCCACGTCGTCACCAACTTCCTTCCTCCTGGTCCGGAGTCACCTAGTGCAG | 11300 fluorescence intensity (a.u.) |
| TGCACCTAGGTGTACATGTCATTGTGTGTTTGTGGTTGGTCGGAGTCACCTAGTGCAG | 4630 fluorescence intensity (a.u.) |
| GTTCTGTCTTAACCTGCTTTCATATTAATTGTTAAAGTTGCGGAGTCACCTAGTGCAG | 3280 fluorescence intensity (a.u.) |
| ATTAGTTTTATTAAATCTTACATTGAATATATTTTGATAACGGAGTCACCTAGTGCAG | 3390 fluorescence intensity (a.u.) |
| ACCAAACACCGCAAAATAAACAGTCATCCTCCGCACCGCGCGGAGTCACCTAGTGCAG | 4480 fluorescence intensity (a.u.) |
| GGGAAACGAGTCAAGCTGACGTGTGCAAGAATCTCCTACACGGAGTCACCTAGTGCAG | 13500 fluorescence intensity (a.u.) |
| GGGATAGCAGGACACGTGTGTATAGCTGCTGCGCCTGCCTCGGAGTCACCTAGTGCAG | 9260 fluorescence intensity (a.u.) |
| CGTTGGCGTCCACCACGGCCACCGCCACGCCGCTCGTGTTCGGAGTCACCTAGTGCAG | 4420 fluorescence intensity (a.u.) |
| AATCTCGGTGCTGAGTGGACATGAATGAATGATGGAATCTCGGAGTCACCTAGTGCAG | 4150 fluorescence intensity (a.u.) |
| TGTCATAAATTGTACCGACATGATACACATGTCCGATACTCGGAGTCACCTAGTGCAG | 39400 fluorescence intensity (a.u.) |
| ATCACGTGATTAAAACAGTAATTATCGAGCACGGAAGGAACGGAGTCACCTAGTGCAG | 40600 fluorescence intensity (a.u.) |
| CCACAAACCAAACCAACCCAAGATATCCTGATGAACCAAACGGAGTCACCTAGTGCAG | 35300 fluorescence intensity (a.u.) |
| TTACATACTGTATCATACTGACGTCAACGTATAATATTCCCGGAGTCACCTAGTGCAG | 8340 fluorescence intensity (a.u.) |
| CCCACCCCGCGTGCAGCTTAGGCGAACCCTCCTCCCTCCGCGGAGTCACCTAGTGCAG | 3660 fluorescence intensity (a.u.) |
| CCGGTCGGTACTAGTTCGGGGCGTGACACATGGTAGTTATCGGAGTCACCTAGTGCAG | 4000 fluorescence intensity (a.u.) |
| ACTATGGATATCTGTTTTAGCTGACATGGCATCCTACTCACGGAGTCACCTAGTGCAG | 8140 fluorescence intensity (a.u.) |
| CATTCAACGCTCGCGTGCGTGCAGTGCCGTGTGTGGACCGCGGAGTCACCTAGTGCAG | 54900 fluorescence intensity (a.u.) |
| GTGGGCCATCTGACAGTGCATACAGGAACTTTCCCCTTCTCGGAGTCACCTAGTGCAG | 4930 fluorescence intensity (a.u.) |
| CCGCCGTGAAGCACACCACCACCAACCCCATCGCTCCCTCCGGAGTCACCTAGTGCAG | 64500 fluorescence intensity (a.u.) |
| CGTATCTCATCTTTTCGTTTATACTTATACTTATCAGTCACGGAGTCACCTAGTGCAG | 3230 fluorescence intensity (a.u.) |
| ACCACACCTTGTCAAAACTTCAGTAACAGCAGAAGTTACACGGAGTCACCTAGTGCAG | 3140 fluorescence intensity (a.u.) |
